# Paper PMC5540273 (PLoS ONE, 2017)
# What was measured:
# Settings in all cases: concentration: 1 μM, replicates: in singlicate; n = 1
# HPK1 = tested on: HPK1
# HUNK = tested on: HUNK
# ICK = tested on: ICK
# IGF1R = tested on: IGF1R
# IKK-alpha = tested on: T1, IKK-alpha
# T1 construct: gene CHUK
# IKK-beta = tested on: T2, IKK-beta
# T2 construct: gene IKBKB
# IKK-epsilon = tested on: T3, IKK-epsilon
# T3 construct: gene IKBKE
# INSRR = tested on: INSRR
# INSR = tested on: INSR
# IRAK1 = tested on: IRAK1
# IRAK3 = tested on: IRAK3
# IRAK4 = tested on: IRAK4
# ITK = tested on: ITK
# [1] = tested on: JAK1(JH1domain-catalytic)
# [2] = tested on: JAK1(JH2domain-pseudokinase)
# [3] = tested on: JAK2(JH1domain-catalytic)
# [4] = tested on: JAK3(JH1domain-catalytic)
# JNK1 = tested on: T4, JNK1
# T4 construct: gene MAPK8
# JNK2 = tested on: T5, JNK2
# T5 construct: gene MAPK9
# JNK3 = tested on: T6, JNK3
# T6 construct: gene MAPK10
# 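Also: KINOMEscan kinase panel screen.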
Structure (SMILES),%Inh (HPK1) [%],%Inh (HUNK) [%],%Inh (ICK) [%],%Inh (IGF1R) [%],%Inh (IKK-alpha) [%],%Inh (IKK-beta) [%],%Inh (IKK-epsilon) [%],%Inh (INSRR) [%],%Inh (INSR) [%],%Inh (IRAK1) [%],%Inh (IRAK3) [%],%Inh (IRAK4) [%],%Inh (ITK) [%],%Inh [1] [%],%Inh [2] [%],%Inh [3] [%],%Inh [4] [%],%Inh (JNK1) [%],%Inh (JNK2) [%],%Inh (JNK3) [%]
O=c1cc(N2CCOCC2)nc2n(Cc3cccc(F)c3)ccn12 [GSK2297430],34,4,0,9,3,5,0,0,0,0,0,1,0,8,0,2,0,21,13,0
O=C1Cc2cc(Nc3nc(NCc4cccc(S(=O)(=O)C(F)(F)F)c4)ncc3C(F)(F)F)ccc2N1,0,8,0,0,20,8,0,0,0,14,0,22,0,28,0,7,7,9,0,0
Cn1ccc2ncnc(Oc3ccc(NC(=O)Nc4ccncc4)c(Cl)c3)c21,0,0,0,0,14,16,0,0,11,8,0,7,0,14,0,0,0,0,0,0
O=C(NCCNc1ccnc(Nc2ccc(F)cc2)n1)Nc1ccccc1F [GSK1379880],33,0,0,0,0,0,0,0,0,15,0,11,30,23,0,11,0,32,19,11
COc1ccc(Nc2nccc(N3CCC(NC(=O)Nc4cccc(C(C)=O)c4)C3)n2)cc1 (stereo not shown) [GSK1379731],40,3,0,0,9,1,0,0,0,6,0,4,14,0,0,17,0,14,15,4
